Screening data: PubChem BioAssay, National Center for Advancing Translational Sciences (NCATS)
VACV mCherry inh: inhibitors of vaccinia virus infection (mCherry reporter signal) | Vaccinia virus mCherry reporter infection, fluorescence | Potency, µM (titrated, usually from 36.5 µM), without a hit: at the highest dose activity change, negative = inhibition, most hits filed as inhibitors | 310,000 compounds, 0.63% hits; calls by dose curve; tested in A549 cells; further: potency means the concentration at half of the fitted maximal effect; nearly all actives have a fitted effect of over 35% in size
VACV Venus inh: inhibitors of vaccinia virus (Venus reporter); AID 720580; Potency, µM (highest dose often 36.5 µM), for the others: at the highest dose activity change, negative = inhibition, hits mostly inhibitors; 330,000 compounds, 0.46% hits; Vaccinia virus Venus reporter expression, fluorescence; calls by dose curve; tested in A549 cells; further: potency means the concentration at half of the fitted maximal effect; nearly all actives have a fitted effect of over 30% in size
HCMV antiviral: human cytomegalovirus inhibition; AID 1259415; HFF cells, HCMV-luciferase reporter, 72 h; hits give low values; 410,000 compounds, 4.5% hits; activity change, negative = inhibition, % at 57.5 µM; in the data active means activity change below about -60%; inconclusive means no clear call, values can overlap the other calls; inactive means above about -39%
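Two compound doses tested in HFFs infected with HCMV-luciferase, MOI 1 PFU/cell, 72 h at 37C. Lysate luminescence read with OneGlo; data normalized against buffer-only and 10uM Salinomycin inhibitor controls.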
LmPK inhibitor: blocks Leishmania mexicana pyruvate kinase activity. 290,000 compounds, 0.37% hits. Q27686. Potency, µM (doses to about 57.5 µM), inactives show at the highest dose activity change, negative = inhibition, actives largely listed as inhibitors. purified LmPK, Kinase-Glo ATP luminescence, 1 h; further: potency means the concentration at half of the fitted maximal effect
Target sequence (Q27686 whole entry, looked up): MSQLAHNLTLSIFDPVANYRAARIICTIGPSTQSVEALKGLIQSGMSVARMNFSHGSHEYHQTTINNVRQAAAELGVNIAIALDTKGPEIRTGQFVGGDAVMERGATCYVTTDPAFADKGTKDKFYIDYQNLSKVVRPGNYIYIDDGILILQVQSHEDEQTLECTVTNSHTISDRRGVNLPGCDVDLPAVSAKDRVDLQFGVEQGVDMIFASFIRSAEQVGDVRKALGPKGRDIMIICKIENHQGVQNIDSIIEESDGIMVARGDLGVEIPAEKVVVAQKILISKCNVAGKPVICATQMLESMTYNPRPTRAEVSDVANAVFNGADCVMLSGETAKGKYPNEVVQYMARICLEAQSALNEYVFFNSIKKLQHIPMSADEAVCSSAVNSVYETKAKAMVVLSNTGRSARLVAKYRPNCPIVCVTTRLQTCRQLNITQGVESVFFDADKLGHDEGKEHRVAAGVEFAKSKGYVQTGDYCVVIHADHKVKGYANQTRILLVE
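Purified LmPK (0.1 nM) with 0.5 mM PEP and 0.1 mM ADP in imidazole buffer pH 7.2 with MgCl2/KCl, 1 h at room temperature. ATP formed was read by luciferase luminescence and normalized to no-enzyme and uninhibited controls.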
Tb PYK inh: T. brucei pyruvate kinase inhibition. Q57TT1. TbPYK enzyme, Kinase-Glo Plus ATP luminescence, 45 min. Potency, µM (top dose mostly 76.8 µM), for the others: at the top dose activity, negative = inhibition, most hits filed as inhibitors. 410,000 compounds, 0.12% hits; further: potency means the concentration at half of the fitted maximal effect; nearly all actives have a fitted effect of over 50% in size
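Screened from lowest to highest concentration, compounds were pinned into TbPYK/substrate mixtures, and ADP (130 uM final) was added. Plates sat at room temperature for 45 min prior to Kinase-Glo Plus detection by luminescence.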
* hit, by the source's call. Hits are enriched below; roughly 5% of the tested compounds scored in any of these assays. Unless noted, the call rests on the fitted dose curve; in most records, active means well fitted curve in the direction sought with a large enough effect; inconclusive means small, poorly fitted or top-dose-only effect, or another doubt; inactive means no such curve, though single readings can be large; an effect the other way counts as inactive or inconclusive. On the % scale 0 is the no-effect control and ±100 the full control effect.

`COc1cc(NC(=O)CCS(=O)(=O)c2nc(-c3ccc4c(c3)OCO4)cc(C(F)(F)F)n2)cc(OC)c1OC` gave VACV mCherry inh -15%, VACV Venus inh 2%, HCMV antiviral -7 and Tb PYK inh 17%.
`CN(c1ccccc1)P(=O)(N(C)c1ccccc1)N(C)c1ccccc1` gave HCMV antiviral -86*, LmPK inhibitor -16% and Tb PYK inh 0%.
`C/C(=N\NC(=O)COc1ccccc1-c1ccccc1)c1ccc(O)cc1O` gave HCMV antiviral -76*, LmPK inhibitor 5% and Tb PYK inh -6%.
C/C=C\C=C\C(=O)N1CC2(CC(c3cccc(NC(=O)CC)c3)=NO2)C[C@H]1C(N)=O (stereo partly specified) was read as VACV mCherry inh inactive, VACV Venus inh -8%, HCMV antiviral 54, LmPK inhibitor 2% and Tb PYK inh -20%.
For CCOC(=O)NC(=O)/C(C#N)=N\Nc1ccc(Cl)cc1 the results were VACV Venus inh -20%, HCMV antiviral -8, LmPK inhibitor 8% and Tb PYK inh 5%.
For CCOC(=O)[C@@H]1[C@H]2COc3ccc(Br)cc3[C@H]2N2C(=O)N(c3ccc(C(F)(F)F)cc3)C(=O)[C@]12C the results were VACV mCherry inh inactive, VACV Venus inh -14%, HCMV antiviral -76* and Tb PYK inh -8%.
CC1=C([N+](=O)[O-])C(c2ccccc2)C2=C(N1)c1ccccc1C2=O (stereo unspecified) was read as VACV mCherry inh 13µM*, VACV Venus inh inconclusive, HCMV antiviral inconclusive, LmPK inhibitor -10% and Tb PYK inh -11%.
For COc1ccc(-c2n[nH]c(=S)n2-c2ccc3c(c2)OCCO3)cc1 the results were HCMV antiviral 10, LmPK inhibitor inconclusive and Tb PYK inh inconclusive.
For COc1ccc(CCNC(=O)C2(C)CCC(=O)N2CCC(C)C)cc1OC (stereo unspecified) the results were VACV mCherry inh -12%, VACV Venus inh -14%, HCMV antiviral -100*, LmPK inhibitor 2% and Tb PYK inh -1%.
Screening COc1ccc(-c2cc(N)n(S(=O)(=O)c3c(F)c(F)c(F)c(F)c3F)n2)cc1OC returned HCMV antiviral -102*, LmPK inhibitor 2% and Tb PYK inh -7%.
`O=C(Nc1ccc(N2CCN(C(=O)c3ccccc3)CC2)cc1)c1ccc([N+](=O)[O-])o1` gave HCMV antiviral -101*, LmPK inhibitor -2% and Tb PYK inh -7%.
Cn1nc(C(C)(C)C)cc1C(=O)N1CCCCC1c1cc(C(=O)NCc2ccc(F)cc2)no1 (stereo unspecified) was read as VACV mCherry inh 16%, VACV Venus inh -13%, HCMV antiviral -75* and Tb PYK inh 1%.
`CC(=O)Nc1ccc(OC(=O)N(C)c2ccc(C)cc2)cc1` gave HCMV antiviral -7, LmPK inhibitor -5% and Tb PYK inh -1%.
Screening C/C=C(\C)C(=O)OC1[C@H](OC(C)=O)C2(CO)C(CC1(C)C)C1=CCC3C4(C)CCC(O[C@@H]5O[C@H](C(=O)O)[C@@H](O[C@@H]6O[C@H](CO)[C@@H](O)[C@H](O)[C@H]6O)[C@H](O)[C@H]5O[C@H]5O[C@H](CO)[C@@H](O)[C@H](O)[C@H]5O)[C@](C)(CO)C4CCC3(C)[C@]1(C)C[C@H]2O (stereo partly specified) returned VACV mCherry inh inconclusive, VACV Venus inh inconclusive and Tb PYK inh -4%.
For Cc1ccccc1Nc1c(-c2ccccn2)nc2c(C)cccn12 the results were VACV mCherry inh -28%, VACV Venus inh inconclusive, HCMV antiviral -40, LmPK inhibitor 2% and Tb PYK inh -3%.
Screening N#Cc1c(-c2ccccc2)ccn(Cc2ccc(Cl)cc2)c1=O returned VACV Venus inh -17%, HCMV antiviral -1, LmPK inhibitor -4% and Tb PYK inh -3%.
For Cc1cc(Cl)ccc1OCC(O)CN1C(C)CCCC1C (stereo unspecified) the results were LmPK inhibitor 3%.
For CCOc1ccc(C(=O)N(CC(=O)Nc2cccc(C)c2C)CC2CCCO2)cc1OC (stereo unspecified) the results were VACV mCherry inh -13%, VACV Venus inh -11%, HCMV antiviral active and Tb PYK inh -4%.
